Bioassay records from PubChem BioAssay.
Shown are actives, neighbours in structure and some others; about 0.33% of the full set was active somewhere.
FXIa single inh: human FXIa protease inhibitors, primary screen, biochemical, single compound per well; 33,000 tested, 0.3% active; purified human FXIa, fluorogenic AMC substrate cleavage; inhibition, % at 10 µM; AID 687, 2007;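 active = inhibition above 40% in the primary screen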
FXIIa inh: human FXIIa protease inhibitors, primary screen, biochemical, single well; Coagulation factor XII (Homo sapiens), P00748; purified human FXIIa, AMC substrate fluorescence, 2 h; inhibition, % at 10 µM; 33,000 tested, 0.2% active; AID 701, 2007; in the data active = inhibition above about 30%
Target sequence (P00748 20-372 limits assumed): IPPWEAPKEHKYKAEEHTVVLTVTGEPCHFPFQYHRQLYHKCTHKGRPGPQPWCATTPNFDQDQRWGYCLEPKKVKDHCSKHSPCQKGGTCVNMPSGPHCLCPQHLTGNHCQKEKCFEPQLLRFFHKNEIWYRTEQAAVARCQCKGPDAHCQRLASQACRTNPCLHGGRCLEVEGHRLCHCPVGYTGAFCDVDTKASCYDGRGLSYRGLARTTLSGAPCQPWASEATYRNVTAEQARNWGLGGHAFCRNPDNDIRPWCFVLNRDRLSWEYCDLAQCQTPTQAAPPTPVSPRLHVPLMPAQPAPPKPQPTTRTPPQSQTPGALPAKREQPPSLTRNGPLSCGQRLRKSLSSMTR
Target sequence (P00748 373-615 limits assumed): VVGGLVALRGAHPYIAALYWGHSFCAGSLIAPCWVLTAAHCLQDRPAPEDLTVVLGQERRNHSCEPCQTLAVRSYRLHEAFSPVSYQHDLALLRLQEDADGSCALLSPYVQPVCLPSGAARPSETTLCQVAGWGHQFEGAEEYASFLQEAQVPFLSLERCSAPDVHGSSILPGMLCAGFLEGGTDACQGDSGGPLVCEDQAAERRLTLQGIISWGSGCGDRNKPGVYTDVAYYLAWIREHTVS
Numbers stand for hits; - = inactive.

SMILES | FXIa single inh | FXIIa inh
CCn1c2ccccc2c2cc(NC(=O)CSc3nnc(-c4ccc(OC)cc4)n3N)ccc21 | - | -
CCOC(=O)N=S(=O)(Oc1ccc([N+](=O)[O-])cc1)c1ccccc1 (stereo unspecified) | 44 | -
Cc1ccc(Cl)cc1N1CCN(C(=O)c2ccc(CN3CCOCC3)cc2)CC1 | - | -
O=C1CC(N2CCN(C(c3ccccc3)c3ccccc3)CC2)C(=O)N1Cc1ccc(N2CCCC2=O)cc1 (stereo unspecified) | - | -
CCOc1cc(S(=O)(=O)N(Cc2ccccc2)Cc2ccccc2)c(OCC)cc1-n1cnnn1 | 45 | -
Cc1c(NC(=O)c2cc3ccccc3o2)c(=O)n(-c2ccccc2)n1C | 57 | -
Cc1ccc(NS(=O)(=O)c2ccc(OCC(=O)N3CCOCC3)cc2)cc1 | 99 | -
O=C(Oc1ccc(OC(=O)N2CCOCC2)cc1)c1ccccc1 | - | -
CC1(C)c2ssc(=S)c2-c2ccccc2N1C(=O)c1ccco1 | - | 34
CC1CCCC(NC(=O)CSc2nnnn2C)C1C (stereo unspecified) | - | -
CCOC(=O)C1=C(N)N2C(=O)C(C)SC2=C(C(=O)OC)C1c1ccccc1OC (stereo unspecified) | - | -
Cc1cc(NC(=O)C(C)C)ncc1NC(=O)Cc1ccccc1 | - | 38
O=C(Oc1cccc(-n2cnnn2)c1)c1ccco1 | 45 | 47
COc1cccc(C2c3c(oc4ccc(F)cc4c3=O)C(=O)N2CCN2CCOCC2)c1OC (stereo unspecified) | - | -
CC1=CC(=NOC(=O)c2cccc([N+](=O)[O-])c2)C=C(C)C1=O | - | 51
CCc1ccccc1NC(=O)Cn1nc(C(F)(F)F)c2c1CCC2 | - | -
O=C(CSc1ncn[nH]1)NCCOc1ccccc1 | - | -
OCCCn1c(-c2ccccc2)nc(=S)c2c1CCCC2 | 43 | -
CCc1c(O)nc(SCC(=O)NC(C)(C)C)n(-c2ccccc2)c1=O | 43 | -
O=C(c1ccccc1)N1CCCC(c2nc3c(nnn3Cc3ccccc3)c(=O)[nH]2)C1 (stereo unspecified) | - | 37
COc1ccc(OCCSc2ncn[nH]2)cc1 | 43 | -
CCCNCc1cc(Cl)c(OCC)c(Cl)c1 | - | -
O=C1c2ccccc2C(=O)N1CC1CCCO1 (stereo unspecified) | - | -
O=S(=O)(Cc1ccccc1)N1CCN(C2Cc3ccccc3C2)CC1 | - | -
Cc1ccc(NC(=O)CCn2cccc2)cc1C | - | -
SMILES | FXIa single inh | FXIIa inh
Cc1cc(NC(=O)c2cccc(F)c2)ncc1NC(=O)c1ccco1 | - | -
C1CNCCNCCNCCN1 | - | -
O=C(Oc1ccc(-c2ccccc2)cc1)N1CCCCC1 | - | -
O=C(C1CCC(CNS(=O)(=O)c2cccc3cccnc23)CC1)N1CCc2ccccc21 (stereo unspecified) | - | -
COc1ccc(OCC(=O)Nc2cc(-c3nn(C)c(=O)c4ccccc34)ccc2OC)cc1 | 42 | -
CCC(C)(C)n1nnnc1C(c1ccc(C)cc1)N(Cc1ccco1)Cc1cccs1 (stereo unspecified) | - | -
Cc1nc(C#N)c(NCc2ccc3c(c2)OCO3)o1 | - | -
CC(C)c1nccn1CCC(=O)O | - | -
CC1=CC(=O)C(C(C)C)=C/C1=N/OC(=O)c1cccc([N+](=O)[O-])c1 | - | -
COc1ccc(C)cc1NC(=O)Nc1ccc(Br)cn1 | - | -
CC1CC(C)CN(c2oc(-c3ccccc3Cl)nc2C#N)C1 (stereo unspecified) | - | -
CN(CC(=O)O/N=C(\N)c1ccc([N+](=O)[O-])cc1)S(=O)(=O)c1ccccc1 | - | -
CCOC(=O)COc1ccc(S(=O)(=O)Nc2ccc(C)cc2)cc1 | - | -
CCCC(C1=C(O)CC(C)(C)CC1=O)C1C(=O)CC(C)(C)CC1=O (stereo unspecified) | - | -
O=C(Oc1nsnc1N1CCOCC1)c1ccccc1 | 66 | 63
O=C(c1cn(-c2ccccc2)nc1-c1ccncc1)n1nnc2ccccc21 | 96 | 89
Cc1ccc(NC(=O)CCn2cccc2)cc1 | 44 | -
Cn1nnnc1SCC(=O)N(C1CCCCC1)C1CCCCC1 | 106 | -
Nn1c(SCc2ccccc2)nnc1-c1ccccn1 | - | -
O=C(CCCN1C(=O)c2ccccc2C1=O)NCC1CCCO1 (stereo unspecified) | 44 | -
Cc1nc(-n2ncc(C#N)c2N)c2c3c(sc2n1)CCC3 | - | -
CCc1ccc(NC(=O)Cn2nc(C(F)(F)F)c3c2CCC3)cc1 | 44 | -
COC(=O)c1sc(NC(=O)CC(C)C)c(C(=O)OC)c1C | 43 | -
CCCOc1cccc(C(=O)Nc2cccnc2)c1 | - | -
CCOC(=O)c1ccccc1NC(=O)Cc1ccccc1OC | - | -
SMILES | FXIa single inh | FXIIa inh
COc1ccc(NS(=O)(=O)c2ccc(S(=O)(=O)N3CCCC3)cc2)cc1 | - | -
O=C(c1ccc(F)cc1)N1CCN(C(=O)c2cccnc2)CC1 | 50 | -
CCCCc1c(O)nc(SCC(=O)NC(C)(C)C)n(-c2ccccc2C)c1=O | - | -
CCOC(=O)c1[nH]c2ccc(OC)cc2c1NC(=O)CN1CCc2ccccc2C1 | - | -
O=C(NCc1ccccc1)C1CCCN(S(=O)(=O)c2cccc3nonc23)C1 (stereo unspecified) | 61 | -
O=C(CSc1nc(N2CCCCC2)nc(N2CCCCC2)n1)Nc1nccs1 | - | -
COc1cc(OC)cc(-c2nc3ccccc3c(=O)o2)c1 | - | -
O=C(O)c1cn(-c2ccccc2)nc1-c1cccnc1 | - | -
O=C(c1ccccc1)N1CCN(C(=O)c2ccccc2)CC1 | - | -
COc1ccccc1NC(=O)N1CCC(c2nc3cc(C)c(C)cc3[nH]2)CC1 | - | -
Cc1ccnc(NS(=O)(=O)c2ccc(CC(C)C)cc2)c1 | - | -
O=C(CCc1ccccc1)Nc1nncs1 | - | -
CN(C)CCCn1c(-c2ccccc2)nc(=S)c2c1CCCC2 | - | -
Cc1ccc(S(=O)(=O)NC2(C(=O)O)CCCCC2)cc1 | - | -
Cc1cc(-c2[nH]nc3c2C(c2ccsc2)C(C#N)=C(N)O3)c(C)s1 (stereo unspecified) | - | -
O=S(=O)(Nc1cccc2nsnc12)c1ccccc1 | 48 | -
Cc1ccc(S(=O)(=O)c2c(N)n(NC(=O)c3ccccc3C)c3nc4ccccc4nc23)cc1 | - | -
COc1ccc(S(=O)(=O)N2CCC(C(=O)NC3CC3)CC2)cc1Cl | - | -
COc1ccccc1NC(=O)CN1CCN(c2ccccn2)CC1 | - | -
COc1ccc(-c2nn(C)c(=O)c3ccccc23)cc1NC(=O)Cn1nc(-c2ccccc2)c2ccccc2c1=O | - | -
CCn1nc(CC(=O)Nc2nnc(CC(=O)N3CCCC3)s2)c2ccccc2c1=O | 66 | -
COC(=O)c1sc(NC(=O)CSc2nncs2)c(C(=O)OC)c1C | - | -
O=C(NCc1ccccn1)c1cn(CCc2ccccc2)nn1 | - | 31
CCOC(=O)c1[nH]c2ccc(Cl)cc2c1-c1ccccc1 | - | -
O=S(=O)(Nc1ccc(S(=O)(=O)Nc2cccc3ccccc23)cc1)c1ccccc1 | - | -
CCOc1cc(S(=O)(=O)NCc2ccccc2)c(OCC)cc1-n1cnnn1 | - | -
Cc1ccc2c(c1)-c1c(ssc1=S)C(C)(C)N2C(=O)c1ccco1 | - | -
CCCS(=O)(=O)n1nc(-c2ccccc2)cc1N | - | -
